Data published in PubChem BioAssay (NCATS).
Records with an inconclusive call do not appear. Active and inactive are the calls of the source. Unless noted, the rule behind the calls is not given here.

Legend:
[1] = qHTS profiling of the MIPE4 collection as inhibitors of Plasmodium falciparum (3D7) proliferation (AID 743344);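 note: scaled between DMSO vehicle wells and 0.29 µM artemisinin as full inhibition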; details: P. falciparum 3D7 in erythrocytes, SYBR Green DNA fluorescence, 72 h; at 28.5 µM unless noted
In short: (§1)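 Erythrocytes infected with P. falciparum (0.3% parasitemia, 2.5% hematocrit) incubated with compounds 72 h at 37 C, 5% CO2. Lysis with saponin/Triton buffer containing SYBR Green I, overnight at room temperature in the dark; DNA fluorescence (485/535 nm) normalised to 0.29 uM artemisinin and DMSO.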

[2] = qHTS profiling of the MIPE4 collection as inhibitors of Plasmodium falciparum (DD2) proliferation (AID 743345); details: P. falciparum Dd2 in erythrocytes, SYBR Green DNA, 72 h; at 28.5 µM unless noted
In short: as §1

[3] = qHTS profiling of the MIPE4 collection as inhibitors of Plasmodium falciparum (DD2) proliferation (Rep 2) (AID 743346); details: P. falciparum Dd2 in erythrocytes, SYBR Green DNA, 72 h; at 28.5 µM unless noted
In short: as §1

[4] = High-throughput drug toxicity screening in the BPDCN cell line Gen2.2 (AID 1224824); details: Gen2.2 BPDCN cells; at 45.8 µM (top of the series) unless noted;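 note: cells exposed to compounds for 48 h before reading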
In short: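 Gen2.2 cells, 500 per well in phenol red-free RPMI with 10% FBS, exposed to compounds 48 h at 37 C, 5% CO2; viability by CellTiter-Glo luminescence. Percent activity scaled to DMSO (100%) and 9.2 uM bortezomib final (0%).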

[5] = High-throughput drug toxicity screening in the BPDCN cell line Cal-1 (AID 1224825); details: Cal-1 BPDCN cell viability, qHTS; at 45.8 µM (top of the series) unless noted
In short: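 Cal-1 cells, 500 per well in phenol-red-free RPMI with 10% FBS, exposed to compounds for 48 hours at 37C, 5% CO2. Viability read by CellTiter-Glo luminescence; percent activity normalized to DMSO (100%) and 9.2 uM bortezomib final (0%).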

[6] = qHTS assay for measurement of the activity of small molecule inhibitors on Zika virus induced Caspase-3 activity in human iPSC derived neural progenitor cells (hNPCs) (AID 1224857; active = well fitted inhibition curve with a large enough effect; note: % of control where 0% means no effect; nearly all actives have a fitted effect of over 65% in size)
In short: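 hNPCs seeded 350 cells/well, cultured 16–20 h; compounds added 1 h before ZIKV (2 FFU/cell), 37 C 6 h. Caspase-Glo 3/7 luminescence after 30 min RT; % inhibition from induction scaled to uninfected (0%) and infected (100%) wells.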

[7] = qHTS assay for measurement of the activity of small molecule inhibitors on Zika virus induced Caspase-3 activity in human astrocytoma cells (AID 1224859; active = well fitted inhibition curve with a large enough effect;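 note: plate controls were ZIKV-infected untreated cells for no effect and uninfected cells for full effect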)
In short: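 Luminescence read-out (Caspase-Glo 3/7, 30 min RT) of caspase activity in SNB-19 cells infected 6 h with ZIKV, 2 FFU/cell, after 1 h compound pretreatment; % inhibition from induction normalised to uninfected (0%) and infected (100%) wells.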

[8] = qHTS Screen of the MIPE 4.0 Collection Against Ewings Sarcoma (RDES) (AID 1259252; active = well fitted inhibition curve with a large enough effect; note: nearly all actives have a fitted effect of over 35% in size; note: potency is the fitted concentration of half-maximal effect)
In short: (§2)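 Viability screen: 48 h incubation at 37C, 95% humidity, 5% CO2 with serially titrated compound, followed by CellTiter-Glo readout.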

[9] = qHTS Screen of the MIPE 4.0 Collection Against Ewings Sarcoma (TC32) (AID 1259256; active = well fitted inhibition curve with a large enough effect; note: nearly all actives have a fitted effect of over 45% in size; note: potency is the fitted concentration of half-maximal effect)
In short: as §2

[10] = qHTS profiling of the MIPE4 collection as inhibitors of Plasmodium falciparum (HB3) proliferation (AID 743347);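 note: plate controls were DMSO vehicle wells for no effect and artemisinin wells for full effect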; details: P. falciparum HB3 in erythrocytes, SYBR Green DNA, 72 h; at 28.5 µM unless noted
In short: as §1

[11] = qHTS Screen of the MIPE 4.0 Collection Against Ewings Sarcoma (EW8) (AID 1259255; active = well fitted inhibition curve with a large enough effect; note: nearly all actives have a fitted effect of over 35% in size; note: potency is the fitted concentration of half-maximal effect;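 for viability: 100% = DMSO-treated cells and 0% = medium-only wells without cells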)
In short: as §2

Compound | parasite growth, % of DMSO control [1] [%] | parasite growth remaining, % of DMSO control (lower = more inhibition) [2] [%] | parasite growth, % of control (lower = inhibition) [3] [%] | cell viability, % of control (lower = more cytotoxic) [4] [%] | viability (% of control) [5] [%] | Potency [6] | Potency [7] | Potency [8] | Potency [9] | growth, % of control [10] [%] | Potency [11]
N#CC(=C1Nc2ccccc2S1)c1ccnc(OCc2ccc(CN3CCOCC3)cc2)n1 | 14.1 | 57.9 | 35.2 | 5.77 | 2.57 | inactive | inactive | 7.43 µM (active) | 7.43 µM (active) |  | 
O=C1C(c2c(O)[nH]c3ccccc23)=Nc2ccccc21 | 90.1 | 86.5 | 73.7 | 52.3 | 68.6 | inactive | inactive | 0.469 µM (active) |  | 98.4 | 26.4 µM (active)
CN(C)c1ccccc1CN1CCCN(Cc2ccccc2N(C)C)C1c1ccncc1 | 17.2 | 9.84 | 11.1 | 13.5 | 29.7 | inactive | inactive | 20.9 µM (active) |  | 12.9 | 18.7 µM (active)
CCCCN(CCCC)CC(O)c1cc(Cl)cc2c1-c1ccc(Cl)cc1C2=Cc1ccc(Cl)cc1 (stereo not given) | 8.66 | 7.19 | 11.5 | 27 | 63 | inactive | inactive | inactive |  | 11.8 | inactive
CC1=C(C(=O)Nc2cc3cn[nH]c3cc2F)C(c2ccc(C(F)(F)F)cc2)CC(=O)N1 (stereo not given) | 5.13 | 8.5 | 7.16 | 88.7 | 58 | inactive | inactive | 1.48 µM (active) | inactive | 5.72 | inactive
C[C@@]1(C(=O)Nc2ccc(F)nc2)CCCN1c1nc(Nc2cc(C3CC3)[nH]n2)c2cccn2n1 | 10.3 | 14.6 | 23.8 | 131 | 17.3 | inactive | inactive | 2.64 µM (active) |  | 4.94 | 1.05 µM (active)
CNC1CCC(N(Cc2cccc(-c3ccncc3)c2)C(=O)c2sc3ccccc3c2Cl)CC1 (stereo not given) | 4.86 | 7.31 |  | 3.76 | 1.63 | inactive | inactive | 26.4 µM (active) | 20.9 µM (active) | 6.96 | 23.5 µM (active)
CCCCCOC(=O)Nc1nc(=O)n([C@@H]2O[C@H](C)[C@@H](O)C2O)cc1F (stereo not given in full) | 253 | 102 | 83.9 | 124 | 102 | inactive | inactive | inactive | 20.9 µM (active) | 171 | inactive
COc1cc(C=CC(=O)O)ccc1O |  | 95 | 98.9 | 105 | 96.5 | inactive | inactive | inactive |  | 82.4 | inactive
